Experimental data taken from PubChem BioAssay AID623870 (Broad Institute, 2012).
The campaign covered roughly 390,000 compounds. About 2,600 (0.67%) were called active. The sample holds actives, similar compounds and a random draw of the others, so the mix is not that of the screen. Values without a mark were called inactive.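 How the source made its calls: active means mean inhibition of replicates at least 50% and at least half of replicates each reaching 50%; inconclusive means half or more replicates reach 50% but mean below 50%; inactive means the rest.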

Target: Transforming acidic coiled-coil-containing protein 3 (Homo sapiens) (UniProt Q9Y6A5)
Experiment: disruptors of ARNT/TACC3 protein interaction, primary screen, biochemical, AlphaScreen, single concentration (AID 623870);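 further: 0% = complete ARNT plus TACC3 wells and 100% = ARNT alone without TACC3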
Conditions: AlphaScreen His-ARNT PAS-B/GST-TACC3 binding, luminescence; at 9.99 µM; stronger effect = higher value; TACC3 fragment carries E629A point mutation

| SMILES | inhibition |
| --- | --- |
| CN1c2ccc(C=O)c3c(C=O)ccc(c23)N(C)C1(C)C | 13.9% (active) |
| COc1ccc(S(=O)(=O)N(C)C[C@@H]2OCCCC[C@@H](C)Oc3ccc(NS(C)(=O)=O)cc3C(=O)N([C@H](C)CO)C[C@@H]2C)cc1 | -15.8% |
| Cc1ccccc1CSc1nnc(-c2cccnc2)n1N | -2.01% |
| COc1cccc(/C=N\NC(=O)C2=NNC(=O)C2C)c1O (stereo not given) | 71.4% (active) |
| Cc1ccc(S(=O)(=O)Nc2ccc3c(c2)C(=O)N([C@H](C)CO)C[C@H](C)[C@H](CN(C)C(=O)NC(C)C)OCCCC[C@@H](C)O3)cc1 | -2.46% |
| O=C(N[C@@H]1CC[C@H](CCn2cc(-c3ccccc3)nn2)O[C@H]1CO)c1cnccn1 | 4.06% |
| C[C@@H]1CN([C@H](C)CO)C(=O)c2cc(NC(=O)Nc3ccc4c(c3)OCO4)ccc2O[C@@H]1CN(C)C(=O)Nc1ccc(F)cc1 | 14% |
| COc1ccccc1-c1ccc([C@@H]2[C@@H](CO)N3CCCCN(C(=O)c4ccncc4)C[C@@H]23)cc1 | -0.716% |
| COc1cccc(NC(=O)Nc2ccc3c(c2)C(=O)N(C)C[C@@H](OC)[C@H](C)CN(CC2CC2)[C@H](C)CO3)c1 | -0.496% |
| CCC(=O)N1C[C@H](C)[C@H](OC)CN(C)C(=O)c2ccc(NS(C)(=O)=O)cc2OC[C@H]1C | 0.229% |
| Nc1nnnn1/N=C/c1cccc(Br)c1 | 3.65% |
| CO[C@@H]1CN(C)C(=O)c2cc(NC(=O)C3CC3)ccc2OC[C@@H](C)N(Cc2nccs2)C[C@@H]1C | -5.42% |
| CCCN1C[C@@H](C)[C@H](OC)CN(C)C(=O)c2ccc(NC(=O)C3CCOCC3)cc2OC[C@@H]1C | -0.135% |
| CN1c2ccc(-c3cccc(C#N)c3)cc2[C@H]2[C@H](CCN2S(=O)(=O)c2cccc(F)c2)[C@@H]1CO | -10.1% |
| O=C(N[C@@H]1CC[C@@H](CCn2cc(-c3ccccn3)nn2)O[C@@H]1CO)c1ccccc1 | 40.7% |
| O=C(Nc1nnc(-c2ccco2)o1)c1ccc(S(=O)(=O)N2CCOCC2)cc1 | 79.1% (active) |
| CCCn1nc(C(=O)OCc2nc(N)nc(Nc3ccccc3C)n2)c2ccccc2c1=O | 10.3% |
| COc1ccc(CN(C)C[C@H]2Oc3c(NC(=O)c4ccncc4)cccc3C(=O)N([C@H](C)CO)C[C@@H]2C)cc1 | -4.67% |
| N/C(=N\OC(=O)CCC1CCCCC1)c1ccccn1 | -3.39% |
| O=C(CCNc1n[nH]c(=O)[nH]c1=O)N/N=C\c1ccc(Br)cc1 | 1.48% |
| C[C@H](CO)N1C[C@H](C)[C@@H](CN(C)C(=O)C2CCCCC2)Oc2cc(C3=CCCC3)ccc2S1(=O)=O | 5.91% |
| CC(C)NC(=O)Nc1ccc2c(c1)CC(=O)N([C@@H](C)CO)C[C@@H](C)[C@H](CN(C)CC1CC1)O2 | -5.56% |
| CCCC(NC(=O)c1ccco1)c1nc2ccccc2[nH]1 (stereo not given) | -4.8% |
| O=C(C1CCCC1)N1[C@H](CO)[C@@H]2c3ccccc3N(S(=O)(=O)c3ccccc3)C[C@@H]21 | -1.74% |

| SMILES | inhibition |
| --- | --- |
| CO[C@H]1CN(C)C(=O)c2ccc(NC(=O)c3ccc4c(c3)OCO4)cc2OC[C@@H](C)NC[C@@H]1C | -11.2% |
| COc1ccc(CC(=O)N/N=C(\C)c2ccccn2)cc1 | 65.8% (active) |
| COc1ccc(C)cc1NC(=O)CSc1nnc2ccc(-c3ccccn3)nn12 | 12.1% |
| N/C(Cc1ccc([N+](=O)[O-])cc1)=N\OC(=O)COc1ccc2ccccc2c1 | 1.55% |
| O=c1cc(CCl)nc2scc(-c3ccccc3)n12 | -9.12% |
| CCN(C[C@@H]1[C@H](c2ccccc2)[C@@H](CO)N1CC1CC1)C(=O)c1ccccn1 | 1.43% |
| C[C@H]1CN([C@@H](C)CO)S(=O)(=O)c2ccc(-c3ccncc3)cc2O[C@@H]1CN(C)C(=O)CC1CC1 | -7.68% |
| CCN(CC)c1ccc(/C=N/NC(=O)c2cnccn2)c(O)c1 | 53.5% (active) |
| C#CCOCCOCCOCCNc1nc(N2CCN(C(=O)C([C@@H](C)O)n3cc([C@@H](N)CCCCN)nn3)CC2)nc(N2CCN(C(=O)[C@H](CCCCN)n3cc(CN)nn3)CC2)n1 (stereo not given in full) | 21.2% (active) |
| COc1cc(-c2nnc(NC(=O)C3=COCCO3)o2)cc(OC)c1OC | 45.2% (active) |
| COc1cccc(-c2coc3cc4oc(=O)c(CC(=O)O)c(C)c4cc23)c1 | 17.2% |
| CC(=O)N(C)C[C@H]1Oc2cc(-c3ccc(C)cc3)ccc2S(=O)(=O)N([C@@H](C)CO)C[C@@H]1C | -9.76% |
| COc1ccc(Cl)cc1NC(=O)c1cccc(N2C(=O)C3CC=CCC3C2=O)c1 (stereo not given) | 3.74% |
| C=CCOc1ccc(/C=N/NC(=O)C(C)Sc2ccccn2)cc1OCC (stereo not given) | 14.2% |
| C/C=C/c1ccc2c(c1)O[C@@H](CN(C)C(=O)Cc1ccccn1)[C@@H](C)CN([C@H](C)CO)S2(=O)=O | -2.68% |
| N#C[C@@H]1[C@@H](c2ccc(-c3cccnc3)cc2)[C@H](CO)N1C(=O)Nc1ccc(F)cc1 | -8.19% |
| Cc1ccc(S(=O)(=O)NCC[C@H]2CC[C@@H](NS(=O)(=O)c3ccccc3Cl)[C@H](CO)O2)cc1 | 2.36% |
| CCC(=O)Nc1ccc2c(c1)C(=O)N(C)[C@@H]1CC[C@@H](CC(=O)NCCN3CCCCC3)O[C@@H]1CO2 | -4.58% |
| O=C(NNC(=S)Nc1ccccc1)c1cccc(S(=O)(=O)N2CCOCC2)c1 | 0.545% |
| Cn1c(=NC(=O)c2cnccn2)sc2ccccc21 | 50.2% (active) |
| COc1cccc(C(=O)Nc2ccc3c(c2)C(=O)N(C)[C@@H]2CC[C@H](CC(=O)NCC4CC4)O[C@@H]2CO3)c1 | -14.2% |
| COc1cc(C(=S)NCc2ccccc2)cc(Br)c1O | 49.6% (active) |
| CO[C@@H]1CN(C)C(=O)c2ccc(NC(=O)Nc3cc(Cl)cc(Cl)c3)cc2OC[C@H](C)NC[C@H]1C | 17.2% |
| O=C(C[C@@H]1CC[C@H]2[C@@H](COC[C@H](O)CN2C(=O)Nc2ccc(Cl)cc2)O1)NCC1CC1 | -0.418% |

| SMILES | inhibition |
| --- | --- |
| CN(C)Cc1cn(CC[C@H]2CC[C@@H](NS(=O)(=O)c3ccccc3)[C@H](CO)O2)nn1 | -3.27% |
| c1ccc(-c2noc(-c3cccs3)n2)nc1 | 48.9% (active) |
| C[C@H](CO)N1C[C@H](C)[C@H](CN(C)Cc2ccncc2)Oc2ncc(C#CCC3CCCCC3)cc2C1=O | -1.21% |
| C[C@H](CO)N1C[C@H](C)[C@@H](CN(C)C(=O)C2CCC2)Oc2cc(C3=CCCCC3)ccc2S1(=O)=O | 7.82% |
| CN(C[C@@H]1[C@H](c2ccccc2)[C@@H](CO)N1Cc1ccccn1)S(C)(=O)=O | 29.6% |
| C[C@@H]1CN([C@H](C)CO)C(=O)c2cc(NC(=O)Cc3cn(C)c4ccccc34)ccc2O[C@@H]1CN(C)S(=O)(=O)c1cccs1 | -11.1% |
| Cc1noc(C)c1S(=O)(=O)N(C)C[C@H]1OCCCC[C@@H](C)Oc2ccc(NC(=O)c3ccccc3)cc2C(=O)N([C@@H](C)CO)C[C@H]1C | -4.16% |
| C[C@@H]1CN([C@H](C)CO)C(=O)c2ccccc2-c2ccccc2CO[C@@H]1CN(C)S(=O)(=O)CC(F)(F)F | -0.141% |
| Cc1cc(C)nc(N/N=C/c2c(CO)cnc(C)c2O)n1 | 63% (active) |
| COc1ccccc1-c1cnc2c(c1)C(=O)N([C@H](C)CO)C[C@H](C)[C@H](CN(C)Cc1cccnc1)O2 | 29.4% |
| O=C(NC1=CC(=O)c2ccccc2C1=O)c1ccccc1 | 2.4% (active) |
| C[C@H](CO)N1C[C@H](C)[C@@H](CN(C)Cc2ccc(Cl)c(Cl)c2)Oc2c(NC(=O)Nc3ccccc3)cccc2C1=O | 6.91% |
| Cc1ccccc1N1CCN(C(=O)c2cccnc2)CC1 | -7.09% |
| COc1ccc(-c2ccc(CNCCCN3CCOCC3)o2)cc1Cl | 2.81% |
| C[C@@H]1CN([C@H](C)CO)C(=O)c2cc(C#CC3(O)CCCC3)cnc2O[C@H]1CN(C)Cc1ccncc1 | -3.19% |
| O=S(=O)(c1ccc(F)cc1)N1CCCCN2[C@H](CO)[C@@H](c3ccc(C#CC4CCCC4)cc3)[C@H]2C1 | 5.01% |
| Cc1noc(C)c1S(=O)(=O)N(C)C[C@@H]1OCCCC[C@H](C)Oc2ccc(NC(=O)Nc3ccc4c(c3)OCO4)cc2C(=O)N([C@H](C)CO)C[C@H]1C | -0.948% |
| COc1ccc(NC(=O)Nc2ccc3c(c2)C(=O)N([C@H](C)CO)C[C@H](C)[C@H](CN(C)S(=O)(=O)c2ccc(OC)cc2)O3)cc1 | 8.74% |
| CC(C)NC(=O)Nc1cccc2c1O[C@H](CN(C)S(=O)(=O)c1ccccc1)[C@@H](C)CN([C@@H](C)CO)C2=O | -11.5% |
| O=C(C[C@@H]1C[C@H]2c3cc(NC(=O)Nc4ccccc4F)ccc3O[C@H]2[C@@H](CO)O1)NCc1ccncc1 | -5.98% |
| CCOc1cccc(/C=N/N2C(=O)CSC2=S)c1O | 59.8% (active) |
| C[C@@H]1CCCCO[C@H](CN(C)C(=O)CCC(F)(F)F)[C@H](C)CN([C@H](C)CO)C(=O)c2cc(NC(=O)NC3CCCCC3)ccc2O1 | -7.47% |
